Experimental data taken from PubChem BioAssay (Tox21).
Inconclusive results are not listed. Where a call stands in place of a potency, no number is given. The source made the active and inactive calls. Unless noted, calls come from the whole dose curve; as a rule, active = well fitted curve in the direction sought with a large enough effect in the repeat runs; inconclusive = weak or mixed curves; inactive = no such curve, though single readings can be large; an effect the other way counts as inactive or inconclusive.

Tests used:
[1] = qHTS assay for small molecule agonists of the p53 signaling pathway (AID 651631; calls by dose curve; note: nearly all actives have a fitted effect of over 15% in size; note: potency is the fitted concentration of half-maximal effect); details: HCT-116 p53RE-bla reporter, beta-lactamase FRET ratio, 16 h; series mostly up to 73.3 µM
Summary of the method: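 Agonist mode screen using a stably integrated beta-lactamase gene under p53 response elements in HCT-116 cells. Compound exposure lasts 16 h at 37 °C; fluorescence intensity is measured following 2 h FRET substrate loading.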

[2] = qHTS assay for small molecules that induce genotoxicity in human embryonic kidney cells expressing luciferase-tagged ATAD5 (AID 651632); details: HEK293T ATAD5-luciferase induction, 16 h; series mostly up to 83.3 µM; note: nearly all actives have a fitted effect of over 15% in size; note: potency is the fitted concentration of half-maximal effect
Summary of the method: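 DMSO vehicle served as the control. HEK293T reporter cells, 16 hr at 37C, then 30 min Amplite at room temperature; ATAD5 induction is measured as luciferase activity.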

[3] = qHTS assay for small molecule agonists of the p53 signaling pathway - cell viability (AID 651633; calls by dose curve; note: nearly all actives have a fitted effect of over 30% in size; note: potency is the fitted concentration of half-maximal effect); details: p53RE-bla HCT-116 viability, ATP luminescence, 16 h; series mostly up to 83.3 µM
Summary of the method: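 p53RE-bla cells were treated with compound for 16 hours at 37 C. Cytotoxicity was then measured as CellTiter-Glo luminescence after 30 min at room temperature.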

[4] = qHTS assay for small molecules that induce genotoxicity in human embryonic kidney cells expressing luciferase-tagged ATAD5 - cell viability (AID 651634; calls by dose curve; note: nearly all actives have a fitted effect of over 25% in size; note: potency is the fitted concentration of half-maximal effect); details: HEK293T ATAD5-luc cells viability, CellTiter-Fluor, 15.5 h; series mostly up to 83.3 µM
Summary of the method: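 Here HEK293T cells with the ATAD5 luciferase reporter are incubated with test compounds for 15.5 hr, and cytotoxicity is then gauged by measuring protease activity in live cells using fluorescence.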

[5] = qHTS assay for small molecule disruptors of the mitochondrial membrane potential - cell viability (AID 720634; calls by dose curve;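 note: human HepG2 liver cancer cells; nearly all actives have a fitted effect of over 20% in size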); details: HepG2 viability, ATP luminescence (CellTiter-Glo), 1 h; series mostly up to 83.2 µM
Summary of the method: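 Viability of HepG2 cells is scored from ATP content by luminescence; cells are exposed to compound for 1 hr at 37 C and 5% CO2, then dosed with m-MPI dye before the CellTiter-Glo reagent.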

[6] = qHTS assay to test for compound auto fluorescence at 590 nm (red) in HepG2 cells (AID 720674); details: HepG2 autofluorescence, red 540/590 nm, 1 h; series mostly up to 46 µM
Summary of the method: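 HepG2 cells, 2,000 per well in MEM with 10% FBS, attached overnight at 37 C, then got 23 nL compound or DMSO. After 1 hr at 37 C, 5% CO2, red fluorescence was read at 540/590 nm against Rose Bengal sodium as reference.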

[7] = qHTS assay to test for compound auto fluorescence at 535 nm (green) in HepG2 cells (AID 720675); details: green autofluorescence 485/535 nm, 1 h; series mostly up to 46 µM
[8] = qHTS assay to test for compound auto fluorescence at 460 nm (blue) in HEK293 cells (AID 720678); details: blue autofluorescence 405/460 nm; series mostly up to 46 µM
Summary of the method: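 Measured: blue fluorescence (Ex 405/Em 460 nm) of compound-treated HEK293 cells, incubated overnight at 37C with 5% CO2 and scaled to triamterene equivalents.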

[9] = qHTS assay to test for compound auto fluorescence at 590 nm (red) in HEK293 cells (AID 720679); details: red autofluorescence 540/590 nm; series mostly up to 46 µM
Summary of the method: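 Using HEK293 cells at 2,000 per well, the screen added 23 nL of each compound after cell attachment and incubated overnight (37C, 5% CO2). The plate reader then captured red-label fluorescence, Ex/Em 540/590nm.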

[10] = qHTS assay for small molecule disruptors of the mitochondrial membrane potential (AID 720635); details: HepG2 mitochondrial membrane potential, Mito-MPS dye ratio; series mostly up to 83.2 µM
Summary of the method: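 HepG2 cells exposed to compound 1 hr at 37C, then Mito-MPS dye 30 min. Ratio read of aggregate (540/590 nm) versus monomer (490/535 nm) fluorescence.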

| SMILES | Potency [1] | Potency [2] | Potency [3] | Potency [4] | Potency [5] | outcome [6] | Potency [7] | Potency [8] | outcome [9] | Potency [10] |
| --- | --- | --- | --- | --- | --- | --- | --- | --- | --- | --- |
| CCC(O)c1ccccc1 (stereo not given) | inactive | inactive | inactive | inactive | inactive | inactive | inactive | inactive | inactive | – |
| O=C1OC(=O)c2cc(-c3ccc4c(c3)C(=O)OC4=O)ccc21 | inactive | inactive | inactive | inactive | inactive | inactive | inactive | inactive | inactive | – |
| OCl | inactive | inactive | inactive | inactive | inactive | inactive | inactive | inactive | inactive | – |
| CC(=O)NC[C@H]1CN(c2ccc(N3CCOCC3)c(F)c2)C(=O)O1 | inactive | inactive | inactive | inactive | inactive | inactive | – | inactive | inactive | inactive |
| C[C@@H]1C[C@H]2[C@@H]3C[C@H](F)C4=CC(=O)C=C[C@]4(C)[C@@]3(Cl)[C@@H](O)C[C@]2(C)[C@H]1C(=O)COC(=O)C(C)(C)C | inactive | inactive | inactive | inactive | inactive | inactive | inactive | inactive | inactive | – |
| O=C(O)COc1ccccc1/C=N/NC(=O)c1ccncc1 | inactive | inactive | inactive | inactive | inactive | inactive | – | inactive | inactive | inactive |
| C1CCc2nnnn2CC1 | inactive | inactive | inactive | inactive | – | inactive | inactive | inactive | inactive | inactive |
| C[C@]12O[C@H](C[C@]1(O)CO)n1c3ccccc3c3c4c(c5c6ccccc6n2c5c31)CNC4=O | 0.075 µM (active) | inactive | 0.944 µM (active) | 4.73 µM (active) | inactive | inactive | inactive | inactive | inactive | – |
| CCN(CC)C(=O)[C@]1(c2ccccc2)C[C@@H]1CN | inactive | inactive | inactive | inactive | inactive | inactive | inactive | inactive | inactive | – |
| CCN(CC)CCOC[C@H]1O[C@@H](O)[C@H](OCCN(CC)CC)[C@@H](O)[C@@H]1O | inactive | inactive | inactive | inactive | inactive | inactive | – | inactive | inactive | inactive |
| CO/N=C(\C(=O)N[C@@H]1C(=O)N2C(C(=O)O)=C(CSc3nc(C)c(CC(=O)O)s3)CS[C@H]12)c1csc(N)n1 | inactive | inactive | inactive | inactive | – | inactive | inactive | inactive | inactive | inactive |
| C=C1C(=C/C=C2\CCC[C@]3(C)[C@@H]([C@H](C)CCCC(C)C)CC[C@@H]23)C[C@@H](O)C[C@@H]1O | 29.8 µM (active) | inactive | 29.8 µM (active) | 23.7 µM (active) | inactive | inactive | inactive | inactive | inactive | – |
| O=C(N[C@H](CO)[C@H](O)c1ccc([N+](=O)[O-])cc1)C(Cl)Cl | inactive | inactive | inactive | inactive | inactive | inactive | inactive | inactive | – | – |
| CC12CCC(C[N+](C)(CCC[N+](C)(C)C)C1)C2(C)C (stereo not given) | inactive | inactive | inactive | inactive | inactive | inactive | inactive | – | inactive | – |
| C/C(=C\C(=O)OCCCCCCCCC(=O)O)C[C@@H]1OC[C@H](C[C@@H]2O[C@H]2[C@@H](C)[C@H](C)O)[C@@H](O)[C@H]1O | inactive | inactive | inactive | inactive | inactive | inactive | inactive | inactive | inactive | – |
| Cc1cccc(C)c1NC(=O)C1CCCCN1C (stereo not given) | inactive | inactive | inactive | inactive | inactive | inactive | inactive | inactive | inactive | – |
| C=N[C@@H](C(=O)N[C@@H]1C(=O)N2[C@@H]1SC(C)(C)[C@@H]2C(=O)O)c1ccccc1 | inactive | inactive | inactive | inactive | inactive | inactive | inactive | inactive | inactive | – |
| NC(=O)[C@@H]1CCCN1C(=O)[C@H](Cc1cnc[nH]1)NC(=O)[C@@H]1CCC(=O)N1 | inactive | inactive | inactive | inactive | inactive | inactive | inactive | – | – | – |
| CC(C)OC(=O)Nc1ccc2nc(-c3cscn3)[nH]c2c1 | 2.37 µM (active) | 10.6 µM (active) | inactive | inactive | inactive | inactive | inactive | inactive | inactive | – |
| CN[C@@H]1[C@@H](O[C@H]2O[C@H](CO)[C@@H](N)[C@H](O)[C@H]2O)O[C@H]2C[C@@H](N)[C@@H](O[C@H]3[C@H](O)[C@@H](O)[C@H](N)C[C@@H]3N)O[C@@H]2[C@@H]1O | inactive | inactive | inactive | inactive | inactive | inactive | inactive | inactive | inactive | – |
| O=C[C@H](O)[C@@H](O)[C@@H](O)[C@H](O)CO | inactive | inactive | inactive | inactive | inactive | inactive | inactive | – | inactive | – |

| SMILES | Potency [1] | Potency [2] | Potency [3] | Potency [4] | Potency [5] | outcome [6] | Potency [7] | Potency [8] | outcome [9] | Potency [10] |
| --- | --- | --- | --- | --- | --- | --- | --- | --- | --- | --- |
| NC[C@@H]1CC[C@@H](N)[C@@H](O[C@H]2[C@H](O)[C@@H](O[C@H]3O[C@H](CO)[C@@H](O)[C@H](N)[C@H]3O)[C@H](N)C[C@@H]2N)O1 | inactive | inactive | inactive | inactive | inactive | inactive | – | inactive | inactive | – |
| NC[C@H]1O[C@H](O[C@H]2[C@H](O)[C@@H](O[C@H]3O[C@H](CO)[C@@H](O)[C@H](N)[C@H]3O)[C@H](N)C[C@@H]2N)[C@H](N)C[C@@H]1O | inactive | inactive | inactive | inactive | – | inactive | inactive | inactive | inactive | inactive |
| O=P(O)(O)C(O)(Cn1ccnc1)P(=O)(O)O | inactive | inactive | inactive | inactive | inactive | inactive | – | – | inactive | inactive |
| O=C(O)CCCC/C=C(\c1ccccc1)c1cccnc1 | inactive | inactive | inactive | inactive | inactive | inactive | inactive | inactive | inactive | – |
| NC(=O)C1c2ccccc2CCc2ccccc21 | inactive | inactive | inactive | inactive | inactive | inactive | inactive | inactive | inactive | – |
| CC(C)(COP(=O)(O)OP(=O)(O)OC[C@H]1O[C@@H](n2cnc3c(N)ncnc32)[C@H](O)[C@@H]1OP(=O)(O)O)C(O)C(=O)NCCC(=O)NCCS (stereo not given in full) | inactive | inactive | inactive | inactive | – | inactive | inactive | inactive | – | inactive |
| CCC(=O)OC(OP(=O)(CCCCc1ccccc1)CC(=O)N1C[C@H](C2CCCCC2)C[C@H]1C(=O)O)C(C)C (stereo not given in full) | inactive | inactive | inactive | inactive | – | inactive | inactive | inactive | – | inactive |
| N[C@@H](Cc1cnc[nH]1)C(=O)O | inactive | inactive | inactive | inactive | inactive | inactive | inactive | inactive | – | – |
| NC(N)=NCC1COC2(CCCCC2)O1 (stereo not given) | inactive | inactive | inactive | inactive | inactive | inactive | inactive | inactive | inactive | – |
| C[C@H](NCCc1ccc(O)cc1)[C@H](O)c1ccc(O)cc1 | inactive | inactive | inactive | inactive | inactive | inactive | – | inactive | inactive | – |
| COC(=O)[C@H]1[C@H]2C[C@H]3c4[nH]c5ccccc5c4CCN3C[C@H]2CC[C@@H]1O | inactive | inactive | inactive | inactive | inactive | inactive | – | – | inactive | inactive |
| CCCCCCOC(=O)c1cccnc1 | inactive | inactive | inactive | inactive | – | inactive | inactive | inactive | inactive | inactive |
| C=C1[C@H](CO)[C@@H](O)C[C@@H]1n1cnc2c(=O)[nH]c(N)nc21 | inactive | inactive | inactive | inactive | – | inactive | inactive | inactive | inactive | inactive |
| CCN1CCCC1CNC(=O)c1cc(S(=O)(=O)CC)ccc1OC (stereo not given) | inactive | inactive | inactive | inactive | – | inactive | – | inactive | inactive | inactive |
| O=C(O)c1ccc(NC2OC[C@@H](O)[C@H](O)[C@H]2O)cc1 (stereo not given in full) | inactive | inactive | inactive | – | inactive | inactive | inactive | inactive | inactive | inactive |
| O=C1c2ccccc2CN2C(=O)c3ccccc3CN12 | inactive | inactive | inactive | inactive | – | inactive | inactive | inactive | inactive | inactive |
| COc1c(O)cc2c(c1O)[C@@H]1O[C@H](CO)[C@@H](O)[C@H](O)[C@H]1OC2=O | inactive | inactive | inactive | – | inactive | inactive | inactive | inactive | inactive | inactive |
| C=CCN1C(=O)C(CC(C)C)NC1=S (stereo not given) | inactive | inactive | inactive | – | inactive | inactive | inactive | – | inactive | inactive |
| CCN(CC)CCNC(=O)c1ccc(NS(C)(=O)=O)cc1 | inactive | inactive | inactive | – | inactive | inactive | inactive | inactive | inactive | inactive |
| Cc1ccc(Cl)c(N)c1Cl | inactive | inactive | inactive | – | inactive | inactive | inactive | inactive | inactive | inactive |
